Results: PubChem BioAssay (NCI)
Compounds without any hit were thinned out: in the full panel of roughly 79,000, 15% have a hit. Cut-off read from the data, not from the text of the source: active = growth inhibition above about 70%; inactive = the rest.

Columns and labels:
[1] = NCI Yeast Anticancer Drug Screen. Data for the rad50 strain (AID 155);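 note: 0% = growth of vehicle-only cultures of the same strain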; settings: S. cerevisiae rad50 strain growth inhibition; at 50.0 µM; stronger effect = higher value
How it was run: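 Yeast carrying a defined DNA repair defect were exposed to test compounds, and growth was compared with vehicle-treated controls to give percent inhibition.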

[2] = NCI Yeast Anticancer Drug Screen. Data for the mec2-1 strain (AID 157); settings: S. cerevisiae mec2-1 strain, at 50.0 µM, stronger effect = higher value
How it was run: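 Each compound was tested on mec2-1 yeast, a strain altered in DNA damage repair or cell cycle control. Growth inhibition is reported relative to vehicle.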

[3] = NCI Yeast Anticancer Drug Screen. Data for the sgs1 mgt1 strain (AID 161);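 note: 0% = growth of cultures given vehicle only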; settings: S. cerevisiae sgs1 mgt1 strain, at 50.0 µM, stronger effect = higher value
How it was run: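 Mutant yeast exposed to compound; growth scored against vehicle-only wells.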

[4] = NCI Yeast Anticancer Drug Screen. Data for the cln2 rad14 strain (AID 165);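 note: 0% = growth equal to vehicle treated cultures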; settings: S. cerevisiae cln2 rad14 strain, at 50.0 µM, stronger effect = higher value
How it was run: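 Test compounds were added to cln2 rad14 yeast cultures; inhibition of growth was then determined by comparison with vehicle treatment.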

[5] = NCI Yeast Anticancer Drug Screen. Data for the mlh1 rad18 strain (AID 175); settings: S. cerevisiae mlh1 rad18 strain growth inhibition; at 50.0 µM; stronger effect = higher value
How it was run: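 Inhibition values reflect reduced growth of mutant yeast versus vehicle-treated controls following compound exposure; the mutations affect DNA damage repair.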

[6] = NCI Yeast Anticancer Drug Screen. Data for the bub3 strain (AID 167); settings: S. cerevisiae bub3 mutant strain, at 50.0 µM, stronger effect = higher value
How it was run: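 Compounds were applied to a genetically altered yeast strain carrying a cell-cycle control defect. Growth inhibition was scored against vehicle-treated controls.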

Measured: growth inhibition

NC(=O)c1cc2c3ccccc3ccn2c1-c1ccccc1
inactive: [1] 35.8% | [2] 27.2% | [3] 46.7% | [4] 62.6% | [5] 60%

CCCOCc1cn[nH]n1
inactive: [1] -9.7% | [2] 5.25% | [3] 8.3% | [4] -8.85% | [5] -2.35%

O=C(OCc1ccccc1)n1nnc2ccccc21
inactive: [1] 27.8% | [2] -4.05% | [3] 8.55% | [4] -17.2% | [5] 2.45%

Cn1c2ccccc2c2nnc(NCCCCO)nc21
inactive: [1] 10.4% | [2] 18.3% | [3] 19.1% | [4] 24.8% | [6] 19.6% | [5] 41.2%

CCc1ccccc1C(=O)N(CC)CC
inactive: [1] -14.8% | [2] 18.4% | [3] 16.6% | [4] 32% | [5] -6.65%

C=CCc1cc(OC)c(OC)c(OC)c1
inactive: [1] 7.8% | [2] -4.2% | [3] -16.3% | [4] -6.6% | [5] -4%

Cc1ccc2nc(N)nnc2c1
inactive: [1] -5.9% | [2] -34.1% | [3] 3.9% | [4] 20.8% | [5] -3.15%

C#CC(O)c1ccccc1 (stereo unspecified)
inactive: [1] -2.4% | [2] -15.3% | [3] 13.1% | [4] -11.6% | [6] 0.9% | [5] -0.65%

CCOC(=O)c1ccc(NC(C)=O)o1
inactive: [1] -10.3% | [2] 11.3% | [3] -3.35% | [4] -23.1% | [5] 11.1%

CCN(CC)CCOC(=O)Nc1c(C(C)C)cccc1C(C)C
inactive: [1] -2.7% | [2] -24.3% | [3] 14.3% | [4] 15.4% | [6] 13% | [5] 2.15%

CC(C)N(C(=O)c1ccccc1)C(C)C
inactive: [1] 20.2% | [2] 26.2% | [3] 29.4% | [4] -20.1% | [5] 2.35%

Oc1ccc(N=Cc2ccc(OCc3ccccc3)cc2)cc1
inactive: [1] 2.5% | [2] -29.9% | [3] 15.2% | [4] 0.25% | [6] 2.55% | [5] -4.1%

Cc1cccnc1NC1OC(=O)c2ccccc21 (stereo unspecified)
inactive: [1] -22.1% | [2] -4.4% | [3] -16.6% | [4] 2.05% | [5] -9.65%

C=C1C(=O)C2CCN1CC2
inactive: [1] 1.05% | [2] -15.8% | [3] -15.8% | [4] 2.95% | [5] -21.2%

Oc1cc(O)c2c(c1)O[C@H](c1ccc(O)c(O)c1)[C@@H](O)C2
inactive: [1] 0.9% | [2] -17.9% | [3] 2.75% | [4] 1.35% | [6] -6.45% | [5] -18.1%

COc1ccc(Br)c2c1C(=O)CC2
inactive: [1] 43.6% | [2] 23.4% | [3] 29.4% | [4] 28.4% | [6] 5.45% | [5] 32.9%

S=C(Sc1ccc(Cl)cc1)Sc1ccc(Cl)cc1
inactive: [1] 46.5% | [2] 19.9% | [3] 54% | [4] 23.1% | [6] 29.6% | [5] 24.1%

Cc1cc2nc(C)c(C)nc2cc1C
inactive: [1] -20.5% | [2] -37.9% | [3] -27.2% | [4] 7.75% | [6] -25.7% | [5] -20.4%

Cc1cc(CO)c(O)c(CO)c1
inactive: [1] 8.15% | [2] -10.4% | [3] 0.1% | [4] -5.05% | [6] -10.5% | [5] 0.85%

Cc1ccc(Cc2ccc(C)cc2)cc1
inactive: [1] -30.2% | [2] -34.2% | [3] -30.3% | [4] 3% | [6] -4.6% | [5] -8.2%

CCCC(=O)c1cccs1
inactive: [1] 3.25% | [3] 10.8% | [4] -11.3% | [6] -4.1% | [5] 11.9%

COc1cc(-c2ccc(NC(=O)CC(C)=O)c(OC)c2)ccc1NC(=O)CC(C)=O
inactive: [1] -17.8% | [4] -5.3% | [6] 5.95% | [5] -14%

CCCCCCCCNC(=O)C(C)C
inactive: [1] -13.9% | [3] -2.15% | [4] -42.1% | [6] -18.6% | [5] -11.9%

CCN(C(C)=O)c1ccc([N+](=O)[O-])cc1
inactive: [1] -11.9% | [3] 2% | [4] -41.8% | [6] 3.05% | [5] -13.7%

O=C(c1cccc(C(=O)c2ccc3c4c(cccc24)C(=O)N(c2ccccc2)C3=O)c1)c1ccc2c3c(cccc13)C(=O)N(c1ccccc1)C2=O
inactive: [1] -35.5% | [3] -23.1% | [6] -25.4% | [5] -20.8%

COc1cccc2c1Cc1ccccc1-2
inactive: [1] 50.3% | [3] 13.3% | [4] 12.8% | [6] 43.1% | [5] 24.4%

O=[N+]([O-])c1c(O)c(CNCCCO)cc(CNCCCO)c1O
inactive: [1] 13.5% | [3] 18.9% | [4] 19.6% | [6] 25.9% | [5] 43.1%

O=C(O)Cc1ccccn1
inactive: [1] -29.4% | [3] -1.75% | [4] 14.1% | [6] -28.8% | [5] -2.25%

Cc1ccc(C)c2c1CCC2=O
inactive: [1] 3.9% | [3] 13.8% | [4] -19.2% | [5] 13.3%

Cc1ccc(S(=O)(=O)Oc2ccc3sc4c(CO)ccc(NCCN(C)C)c4c(=O)c3c2)cc1
inactive: [1] 6.05% | [3] 12.2% | [4] 21.6% | [5] 1.55%

CCOC(=O)/C(C)=C\c1ccc(OC)c(OC)c1
inactive: [1] -2.15% | [3] 25.9% | [4] -34% | [6] 18.4% | [5] 18.9%

OC(CBr)CCBr (stereo unspecified)
inactive: [1] -28.7% | [3] -39.6% | [4] 3.45% | [6] -32.1% | [5] -32%

Cc1[nH]c(=S)[nH]c(=O)c1C
inactive: [1] -5.1% | [3] -35.6% | [4] -3.4% | [6] -34.4% | [5] -1.7%

C=CCc1cc(OC)c(O)c(OC)c1
inactive: [1] 1.95% | [3] -14.2% | [4] -7.55% | [6] 0.75% | [5] -0.6%

CN(C)c1ccc(/C=C/C(=O)c2ccc(NC(N)=O)cc2)cc1
inactive: [1] -8.35% | [4] -51.6% | [6] -18% | [5] -8%

CC(C)(C)[Si](C)(C)OCC1OC(n2cnc3c(N)ncnc32)CC1OS(C)(=O)=O (stereo unspecified)
inactive: [1] -17% | [3] 0.75% | [4] -3.15% | [6] 5.3% | [5] 0.5%

COC(=O)c1cccc([N+](=O)[O-])c1
inactive: [1] -11.3% | [4] -31.3% | [6] -0.4% | [5] -9.9%

O=C1C=C(c2ccccc2)C(O)(c2ccccc2)C1 (stereo unspecified)
inactive: [1] 15.1% | [3] 6.75% | [4] 5.1% | [6] 11.4% | [5] 6.15%

COc1cc(CC#N)c([N+](=O)[O-])cc1OC
inactive: [1] -3.15% | [3] -12.8% | [4] -39% | [6] -14.2% | [5] 0.4%

CN(C)c1ccc2nc3ccc(=[N+](C)C)cc-3oc2c1
inactive: [1] -27.8% | [4] -250% | [6] 6.1% | [5] -12%

NNC(=O)c1ccccc1N
inactive: [1] -1.8% | [3] 27.1% | [4] -11.2% | [6] -2% | [5] -1.55%

CCOC(=O)C(C#N)=C1CCN(C)CC1
inactive: [1] 8.45% | [3] -0.75% | [4] 10.2% | [5] -5.6%

COc1ccc(C2CCCCC2=O)cc1 (stereo unspecified)
inactive: [2] -48.9% | [3] -11.8% | [4] 5.3% | [6] -34.2%

O=C(c1ccccc1)c1ccc(-c2ccc(O)cc2)cc1
inactive: [1] 37.7% | [3] 24.9% | [4] -44.3% | [6] 57.1% | [5] -8%

Cc1ccc(S(=O)(=O)CCCl)cc1
inactive: [1] 6.8% | [3] -21.9% | [4] -31.2% | [6] 5.3% | [5] 7.85%

CCCCN(C=S)CCCC
inactive: [1] 9.65% | [3] -5.7% | [4] 13.7% | [6] -2.2% | [5] 10.7%
